Where “and” joins values, the source holds several entries; their conditions need not be identical. Equal entries are not always repeated. Results filed as inconclusive are left out. Where a structure was tested more than once in an assay, its records may differ in their call. Calls of active or inactive are those of the source. Rule for the calls, unless noted: active = hit-call score of the fitted dose curve at least 0.9, where 1 is the maximum; inactive = score below 0.9.
Legend:
[1] = ATG_PXRE_CIS: Attagene CIS-FACTORIAL HepG2 Assay for human Pregnane X Receptor Element (PXRE) (AID 2282957); details: HepG2 Attagene CIS-FACTORIAL PXRE reporter, mRNA; actives raise or lower the signal
Procedure, shortened: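 Multiplexed cis-reporter assay in transiently transfected human HepG2 cells; 24 h chemical exposure. Reporter transcripts quantified by RT-PCR with fluorescent labeling and capillary electrophoresis.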

[2] = ATG_PPRE_CIS: Attagene CIS-FACTORIAL HepG2 Assay for human Peroxisome Proliferator-activated Response Element (PPRE) (AID 2282958); details: HepG2 PPRE cis-element reporter, Attagene transcription factor profiling; actives raise or lower the signal
Procedure, shortened: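 DMSO served as negative control and baseline for bidirectional curve fitting. Signal came from PPRE-regulated reporter mRNA in HepG2 cells, measured 24 h post-dosing by RT-PCR, 6-FAM primer extension and capillary electrophoresis.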

[3] = ATG_RORE_CIS: Attagene CIS-FACTORIAL HepG2 Assay for human RAR-related Orphan Receptor Element (RORE) (AID 2282959); details: HepG2 Attagene cis-factorial RORE reporter, mRNA; actives raise or lower the signal
Procedure, shortened: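 Transfect HepG2 with MRTUs; treat 24 h; extract RNA; RT with oligo(dT); PCR with reporter-specific primers; 6-FAM primer extension; HpaI digest 2 h at 37 C; capillary electrophoresis. Fit vs DMSO, bidirectional.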

[4] = ATG_Sox_CIS: Attagene CIS-FACTORIAL HepG2 Assay for human SRY-box transcription factor (SOX) (AID 2282960); details: HepG2 Attagene cis-factorial SOX reporter, mRNA; actives raise or lower the signal
Procedure, shortened: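 Fluorescence-labelled cDNA fragments from reporter transcripts, sized by CE, give the signal. Cells: HepG2, transiently transfected with cis-regulated reporter units. Exposure 24 h; DMSO negative control; bidirectional curve fitting.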

[5] = ATG_SREBP_CIS: Attagene CIS-FACTORIAL HepG2 Assay for human Sterol Regulatory Element Binding (SREBP) (AID 2282962); details: HepG2 Attagene cis-factorial SREBP reporter, mRNA; actives raise or lower the signal
Procedure, shortened: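 HepG2 cells transiently transfected with multiplexed cis-element reporter units report endogenous transcription factor activity. After 24 h of chemical exposure, reporter mRNA was quantified by RT-PCR, 6-FAM labelling, HpaI digestion and capillary electrophoresis; bidirectional fits used DMSO as baseline.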

[6] = molecular target: Signal transducer and activator of transcription 3 (Homo sapiens) (UniProt P40763); test: ATG_STAT3_CIS: Attagene CIS-FACTORIAL HepG2 Assay for human Signal Transducer and Activator of Transcription 3 (STAT3) (AID 2282963); details: HepG2, Attagene cis-factorial STAT3 reporter transcription; actives raise or lower the signal
Signal transducer and activator of transcription 3 (Homo sapiens), sequence (P40763 whole entry, looked up): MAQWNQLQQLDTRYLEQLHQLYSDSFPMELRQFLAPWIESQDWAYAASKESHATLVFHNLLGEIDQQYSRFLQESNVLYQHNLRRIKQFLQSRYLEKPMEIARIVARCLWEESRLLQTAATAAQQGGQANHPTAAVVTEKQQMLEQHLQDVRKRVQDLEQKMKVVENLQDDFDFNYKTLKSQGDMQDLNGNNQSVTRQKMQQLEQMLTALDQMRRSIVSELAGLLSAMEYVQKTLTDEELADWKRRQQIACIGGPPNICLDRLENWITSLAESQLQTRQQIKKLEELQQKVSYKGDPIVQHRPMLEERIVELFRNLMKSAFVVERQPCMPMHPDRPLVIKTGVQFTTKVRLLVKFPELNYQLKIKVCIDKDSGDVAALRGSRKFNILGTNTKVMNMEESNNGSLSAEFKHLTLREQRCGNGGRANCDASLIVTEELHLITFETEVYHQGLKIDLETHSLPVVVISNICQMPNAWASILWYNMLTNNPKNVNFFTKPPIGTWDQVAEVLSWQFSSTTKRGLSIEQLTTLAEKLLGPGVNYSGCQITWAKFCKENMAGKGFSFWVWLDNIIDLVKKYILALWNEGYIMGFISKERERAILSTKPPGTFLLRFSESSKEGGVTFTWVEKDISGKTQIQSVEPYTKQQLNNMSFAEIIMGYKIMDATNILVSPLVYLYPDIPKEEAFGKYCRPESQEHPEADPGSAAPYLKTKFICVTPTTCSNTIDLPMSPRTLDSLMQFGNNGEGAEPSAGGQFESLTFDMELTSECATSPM
Procedure, shortened: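 Transcript-level reporter assay. HepG2 transient MRTU transfection, 24 h exposure, fluorescence detection after RT-PCR and CE; DMSO baseline.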

[7] = ATG_TA_CIS: Attagene CIS-FACTORIAL HepG2 Assay for human TA Basal Promoter (AID 2282964); details: HepG2 Attagene CIS-factorial TA basal promoter reporter; actives raise or lower the signal
Procedure, shortened: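 Steps: transfect HepG2 with MRTUs; dose 24 h; isolate RNA, DNase-treat, reverse-transcribe; PCR and FAM-label reporter cDNA; digest with HpaI 2h at 37 C; run capillary electrophoresis. Activity fitted both directions against DMSO.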

[8] = ATG_TAL_CIS: Attagene CIS-FACTORIAL HepG2 Assay for human TAL Basal Promoter (AID 2282966); details: HepG2 Attagene cis-factorial TAL promoter reporter; actives raise or lower the signal;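 note: background control endpoint measuring basal TAL promoter reporter mRNA not a specific factor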
Procedure, shortened: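 Steps: transfect HepG2 with multiple reporter transcription units; dose 24 h; isolate RNA, reverse-transcribe, PCR-amplify, label with 6-FAM, digest with HpaI; resolve by capillary electrophoresis. Bidirectional fitting against DMSO baseline.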

[9] = ATG_TGFb_CIS: Attagene CIS-FACTORIAL HepG2 Assay for human Transforming Growth Factor (TGF) (AID 2282967); details: HepG2 Attagene CIS TGFb reporter, mRNA transcription; actives raise or lower the signal
Procedure, shortened: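 Cells were dosed for 24 hours, after which total RNA was reverse-transcribed and reporter sequences amplified, labeled and sized by capillary electrophoresis. Activity was fitted in both directions against DMSO.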

[10] = ATG_VDRE_CIS: Attagene CIS-FACTORIAL HepG2 Assay for human Vitamin D Receptor Element (VDRE) (AID 2282968); details: HepG2 VDRE cis-reporter transcription, actives raise or lower the signal
Procedure, shortened: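 RT-PCR/CE readout of reporter mRNA; HepG2, transient transfection, 24 h dosing; DMSO baseline; bidirectional analysis.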

[11] = molecular target: Nuclear receptor subfamily 1 group I member 3 (Homo sapiens) (UniProt Q14994); test: ATG_CAR_TRANS: Attagene TRANS-FACTORIAL HepG2 Assay for human Constitutive Androstane Receptor (CAR) (AID 2282969; active = hit-call score of the fitted dose curve at least 0.9, where 1 is the maximum;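 note: activators raise reporter mRNA above DMSO so AC50 marks induction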); details: HepG2 Attagene TRANS-FACTORIAL CAR reporter
Nuclear receptor subfamily 1 group I member 3 (Homo sapiens), sequence (Q14994 whole entry, looked up, the tested form may be a part): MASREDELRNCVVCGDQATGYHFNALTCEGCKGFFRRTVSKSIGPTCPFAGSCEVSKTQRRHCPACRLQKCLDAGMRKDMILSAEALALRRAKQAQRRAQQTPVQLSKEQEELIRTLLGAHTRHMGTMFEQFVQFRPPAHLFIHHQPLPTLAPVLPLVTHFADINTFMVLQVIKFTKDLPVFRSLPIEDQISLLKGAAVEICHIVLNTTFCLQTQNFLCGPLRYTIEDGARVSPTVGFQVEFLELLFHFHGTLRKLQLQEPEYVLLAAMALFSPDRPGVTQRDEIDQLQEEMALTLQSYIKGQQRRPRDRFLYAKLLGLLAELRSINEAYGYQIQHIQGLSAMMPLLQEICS
Procedure, shortened: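 HepG2 cells transiently transfected with multiplexed GAL4-UAS reporter units expressing chimeric NR-Gal4 proteins; compound exposure 24 h. Reporter mRNA measured by RT-PCR, 6-FAM labelling, HpaI digestion and capillary electrophoresis; gain-of-signal fitted against DMSO baseline.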

[12] = molecular target: Estrogen receptor (Homo sapiens) (UniProt P03372); test: ATG_ERa_TRANS: Attagene TRANS-FACTORIAL HepG2 Assay for human Estrogen Receptor alpha (ERa) (AID 2282970; active = hit-call score of the fitted dose curve at least 0.9, where 1 is the maximum); details: HepG2 Attagene TRANS ERa GAL4 reporter, mRNA
Estrogen receptor (Homo sapiens), sequence (P03372 whole entry, looked up, the tested form may be a part): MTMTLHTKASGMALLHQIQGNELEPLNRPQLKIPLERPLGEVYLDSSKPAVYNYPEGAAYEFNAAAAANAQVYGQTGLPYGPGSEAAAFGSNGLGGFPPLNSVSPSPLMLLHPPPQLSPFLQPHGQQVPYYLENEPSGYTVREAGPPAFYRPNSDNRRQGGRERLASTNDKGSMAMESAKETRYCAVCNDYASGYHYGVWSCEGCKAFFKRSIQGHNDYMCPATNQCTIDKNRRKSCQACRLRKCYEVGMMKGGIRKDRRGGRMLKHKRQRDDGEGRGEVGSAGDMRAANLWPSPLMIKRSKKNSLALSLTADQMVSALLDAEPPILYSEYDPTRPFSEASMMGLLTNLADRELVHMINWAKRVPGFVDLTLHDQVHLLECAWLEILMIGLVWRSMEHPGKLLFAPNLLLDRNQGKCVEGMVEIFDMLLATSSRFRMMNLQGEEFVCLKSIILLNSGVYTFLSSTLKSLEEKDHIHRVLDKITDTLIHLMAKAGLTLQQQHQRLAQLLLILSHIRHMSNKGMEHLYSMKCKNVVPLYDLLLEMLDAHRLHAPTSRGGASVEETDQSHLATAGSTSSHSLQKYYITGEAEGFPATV
Procedure, shortened: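 Multiplexed cell-based reporter format in HepG2: chimeric ERa-Gal4 protein drives GAL4-UAS reporter transcription. Fluorescent reporter mRNA quantified by capillary electrophoresis 24 hours after dosing; endpoint fitted as signal gain against DMSO.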

[13] = molecular target: X-box-binding protein 1 (Homo sapiens) (UniProt P17861); test: ATG_Xbp1_CIS: Attagene CIS-FACTORIAL HepG2 Assay for human X-box Binding Protein 1 (XBP1) (AID 2282972); details: HepG2 XBP1 cis-element reporter, Attagene multiplex; actives raise or lower the signal
X-box-binding protein 1 (Homo sapiens), sequence (P17861 whole entry, looked up): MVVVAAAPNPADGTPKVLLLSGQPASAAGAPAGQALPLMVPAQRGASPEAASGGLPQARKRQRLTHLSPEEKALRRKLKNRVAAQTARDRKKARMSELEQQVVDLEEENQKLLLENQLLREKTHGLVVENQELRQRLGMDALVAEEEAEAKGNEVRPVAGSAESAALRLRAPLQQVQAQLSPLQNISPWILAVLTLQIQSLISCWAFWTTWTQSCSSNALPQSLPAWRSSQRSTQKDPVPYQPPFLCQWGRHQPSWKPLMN
Procedure, shortened: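 HepG2 cells transiently transfected with cis-regulated multiple reporter transcription units; endogenous transcription factor activity measured 24 hours after chemical dosing. Reporter mRNA quantified by RT-PCR, 6-FAM primer extension, HpaI digestion and capillary electrophoresis; bidirectional fitting versus DMSO.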

[14] = ATG_M_19_TRANS: Attagene TRANS-FACTORIAL HepG2 Assay for M19 Transcription Factor (Internal Marker) (AID 2282974; active = hit-call score of the fitted dose curve at least 0.9, where 1 is the maximum); details: HepG2 Attagene TRANS-FACTORIAL M19 internal marker reporter
Procedure, shortened: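 Multiplexed TRANS format: HepG2 liver cells bearing transient GAL4-UAS reporter units, chemical treatment 24 h, reporter transcripts quantified by RT-PCR plus capillary electrophoresis. DMSO defines baseline.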

[15] = molecular target: Transcription factor Sp1 (Homo sapiens) (UniProt P08047); test: ATG_Sp1_CIS: Attagene CIS-FACTORIAL HepG2 Assay for human Specificity Protein 1 (Sp1) (AID 2282961); details: HepG2 Sp1 cis-reporter transcription, actives raise or lower the signal
Transcription factor Sp1 (Homo sapiens), sequence (P08047 whole entry, looked up): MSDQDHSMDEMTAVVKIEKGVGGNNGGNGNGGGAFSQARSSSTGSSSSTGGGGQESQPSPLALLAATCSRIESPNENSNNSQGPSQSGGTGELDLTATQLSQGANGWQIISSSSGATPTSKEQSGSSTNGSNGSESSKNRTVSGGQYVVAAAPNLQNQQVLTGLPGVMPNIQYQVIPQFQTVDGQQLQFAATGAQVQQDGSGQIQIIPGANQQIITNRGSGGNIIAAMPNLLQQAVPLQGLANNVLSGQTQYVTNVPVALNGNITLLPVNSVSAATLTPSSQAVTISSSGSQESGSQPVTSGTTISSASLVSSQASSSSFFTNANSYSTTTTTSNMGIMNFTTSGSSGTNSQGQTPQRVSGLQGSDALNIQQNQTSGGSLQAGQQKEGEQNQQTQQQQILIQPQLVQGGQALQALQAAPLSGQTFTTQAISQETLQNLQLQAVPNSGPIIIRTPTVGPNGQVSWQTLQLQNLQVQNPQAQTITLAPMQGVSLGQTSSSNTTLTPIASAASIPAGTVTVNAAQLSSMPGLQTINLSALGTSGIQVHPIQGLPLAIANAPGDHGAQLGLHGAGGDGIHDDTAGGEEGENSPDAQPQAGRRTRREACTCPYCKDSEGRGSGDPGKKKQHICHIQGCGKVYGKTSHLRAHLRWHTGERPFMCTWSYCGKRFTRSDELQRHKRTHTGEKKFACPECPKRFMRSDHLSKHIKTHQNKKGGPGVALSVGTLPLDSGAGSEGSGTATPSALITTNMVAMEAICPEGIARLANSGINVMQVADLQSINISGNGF
Procedure, shortened: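 Chemicals are dosed onto HepG2 cells transfected with multiple cis-promoter reporter constructs, and after 24 h reporter RNA is reverse-transcribed, PCR-amplified and resolved by capillary electrophoresis for fluorescence quantitation; activity is scored up or down against DMSO.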

[16] = ATG_TCF_b_cat_CIS: Attagene CIS-FACTORIAL HepG2 Assay for human T-Cell-Factor with beta-catenin (TCF/b-cat) (AID 2282965); details: HepG2 TCF/beta-catenin cis-reporter transcription, actives raise or lower the signal
Procedure, shortened: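 Using capillary electrophoresis as the read-out, labelled reporter cDNA fragments from transiently transfected HepG2 were sized and quantified. Exposure lasted 24 hours; activity in either direction was referenced to DMSO.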

[17] = molecular target: Estrogen-related receptor gamma (Homo sapiens) (UniProt P62508); test: ATG_ERRg_TRANS: Attagene TRANS-FACTORIAL HepG2 Assay for human Estrogen-Related Receptor gamma (ERRg) (AID 2282977; active = hit-call score of the fitted dose curve at least 0.9, where 1 is the maximum;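 note: hits increase reporter signal over DMSO so potencies reflect activators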); details: HepG2 Attagene TRANS reporter, ERRg transactivation
Estrogen-related receptor gamma (Homo sapiens), sequence (P62508 whole entry, looked up, the tested form may be a part): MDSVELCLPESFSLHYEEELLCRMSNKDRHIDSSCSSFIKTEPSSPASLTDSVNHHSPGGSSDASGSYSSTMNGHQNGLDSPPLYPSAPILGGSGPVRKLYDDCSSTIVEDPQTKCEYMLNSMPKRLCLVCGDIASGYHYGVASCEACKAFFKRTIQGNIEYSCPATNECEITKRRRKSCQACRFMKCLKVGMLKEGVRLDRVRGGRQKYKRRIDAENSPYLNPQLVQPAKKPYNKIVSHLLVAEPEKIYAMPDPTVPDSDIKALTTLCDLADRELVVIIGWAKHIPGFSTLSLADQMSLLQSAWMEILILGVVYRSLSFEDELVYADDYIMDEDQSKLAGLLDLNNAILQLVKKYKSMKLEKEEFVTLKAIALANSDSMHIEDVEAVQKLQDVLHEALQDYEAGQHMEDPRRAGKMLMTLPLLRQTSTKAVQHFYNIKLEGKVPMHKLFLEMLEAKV
Procedure, shortened: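 Transfect HepG2 with multiple GAL4-UAS reporter transcription units; dose chemicals 24 h; isolate RNA, reverse-transcribe with oligo(dT), PCR-amplify, label with 6-FAM, digest with HpaI; size fragments by capillary electrophoresis. DMSO serves as negative control.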

[18] = molecular target: Glucocorticoid receptor (Homo sapiens) (UniProt P04150); test: ATG_GR_TRANS: Attagene TRANS-FACTORIAL HepG2 Assay for human Glucocorticoid Receptor (GR) (AID 2282978; active = hit-call score of the fitted dose curve at least 0.9, where 1 is the maximum;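 note: activators score as hits since higher reporter transcript over DMSO is fitted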); details: HepG2 Attagene TRANS GR reporter, mRNA transcription
Glucocorticoid receptor (Homo sapiens), sequence (P04150 whole entry, looked up, the tested form may be a part): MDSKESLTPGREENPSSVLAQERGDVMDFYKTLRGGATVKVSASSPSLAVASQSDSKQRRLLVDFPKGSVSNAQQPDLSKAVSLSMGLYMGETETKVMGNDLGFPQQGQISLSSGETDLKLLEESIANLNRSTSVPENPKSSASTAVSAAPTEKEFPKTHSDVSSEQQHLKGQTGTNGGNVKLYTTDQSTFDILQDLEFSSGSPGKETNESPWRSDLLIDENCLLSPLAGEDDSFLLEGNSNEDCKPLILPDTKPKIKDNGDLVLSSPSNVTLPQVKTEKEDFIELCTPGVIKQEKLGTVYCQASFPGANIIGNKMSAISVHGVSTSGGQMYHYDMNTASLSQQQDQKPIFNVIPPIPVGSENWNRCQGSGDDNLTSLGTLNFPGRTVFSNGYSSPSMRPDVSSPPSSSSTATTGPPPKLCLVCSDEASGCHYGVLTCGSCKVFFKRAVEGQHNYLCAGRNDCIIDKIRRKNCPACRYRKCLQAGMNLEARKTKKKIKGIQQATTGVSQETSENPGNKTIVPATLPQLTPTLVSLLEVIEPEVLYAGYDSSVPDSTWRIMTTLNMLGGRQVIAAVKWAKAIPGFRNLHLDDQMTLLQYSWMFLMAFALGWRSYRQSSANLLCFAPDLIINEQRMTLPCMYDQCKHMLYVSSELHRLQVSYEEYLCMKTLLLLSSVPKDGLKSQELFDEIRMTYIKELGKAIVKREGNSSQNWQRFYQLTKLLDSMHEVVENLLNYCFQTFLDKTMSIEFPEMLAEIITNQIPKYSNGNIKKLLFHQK
Procedure, shortened: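 Transiently transfected HepG2 cells express chimeric NR-GAL4 proteins acting on GAL4-UAS reporter units. Compounds are applied for 24 h. mRNA induction over DMSO is measured by capillary electrophoresis.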

[19] = ATG_GAL4_TRANS: Attagene TRANS-FACTORIAL HepG2 Assay for GAL4 (Internal Marker) (AID 2282976; active = hit-call score of the fitted dose curve at least 0.9, where 1 is the maximum); details: HepG2 Attagene TRANS GAL4 internal marker reporter
Procedure, shortened: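 Liver HepG2 line bearing multiplexed GAL4-UAS reporter constructs; 24 h chemical treatment. Transcripts were quantified as fluorescent fragments on capillary electrophoresis after RT-PCR and HpaI cut, with activity fitted upward from DMSO.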

[20] = molecular target: Steroid hormone receptor ERR1 (Homo sapiens) (UniProt P11474); test: ATG_ERRa_TRANS: Attagene TRANS-FACTORIAL HepG2 Assay for human Estrogen-Related Receptor alpha (ERRa) (AID 2282971; active = hit-call score of the fitted dose curve at least 0.9, where 1 is the maximum); details: HepG2 Attagene TRANS reporter, ERRa transactivation
Steroid hormone receptor ERR1 (Homo sapiens), sequence (P11474 whole entry, looked up, the tested form may be a part): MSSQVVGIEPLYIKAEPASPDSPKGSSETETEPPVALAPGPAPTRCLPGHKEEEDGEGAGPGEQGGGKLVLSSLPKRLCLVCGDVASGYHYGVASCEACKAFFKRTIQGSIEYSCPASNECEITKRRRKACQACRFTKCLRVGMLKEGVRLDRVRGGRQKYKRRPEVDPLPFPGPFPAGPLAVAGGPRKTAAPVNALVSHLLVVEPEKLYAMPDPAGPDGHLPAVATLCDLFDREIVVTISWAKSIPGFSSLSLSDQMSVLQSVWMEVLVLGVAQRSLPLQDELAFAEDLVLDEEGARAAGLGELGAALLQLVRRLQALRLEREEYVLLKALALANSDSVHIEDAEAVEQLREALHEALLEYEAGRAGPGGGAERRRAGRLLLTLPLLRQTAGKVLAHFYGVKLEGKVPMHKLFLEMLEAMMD
Procedure, shortened: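 Signal gain relative to DMSO for an ERRa-Gal4 chimeric receptor, read as reporter mRNA by RT-PCR/capillary electrophoresis. Human HepG2 liver cells, transient multiplex reporter transfection, 24 h chemical exposure.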

Measured: AC50

CCCCCCCCC(C)=O
not listed: [15] | [16] | [17] | [18] | [19] | [20]
inactive: all other assays above

O=C(Nc1ccc(Cl)c(Cl)c1)c1cc(Cl)cc(Cl)c1O
active: [1] 1.49 µM | [2] 0.648 µM | [3] 0.903 µM | [16] 33.4 µM | [10] 2.27 µM | [12] 6.62 µM | [13] 1.72 µM
not listed: [5] | [7] | [14] | [19] | [20]
inactive: all other assays above

O=C(OC(=O)C(F)(F)C(F)(F)F)C(F)(F)C(F)(F)F
not listed: [7] | [11] | [12] | [14] | [15] | [17] | [18] | [20]
inactive: all other assays above

OCC1CCC(CO)CC1 (stereo not drawn)
not listed: [5] | [10] | [11] | [12] | [14] | [17] | [19] | [20]
inactive: all other assays above

O=P(O)(O)CCC(F)(F)C(F)(F)C(F)(F)C(F)(F)C(F)(F)C(F)(F)F
not listed: [7] | [11] | [15] | [17]
inactive: all other assays above

Oc1cc2ccccc2cc1O
active: [2] 100 µM
not listed: [11] | [15] | [17] | [18] | [19] | [20]
inactive: all other assays above

CCCCCCC(C)(C)C(=O)O
inactive: [3] | [4] | [15] | [6] | [7] | [8] | [9] | [11] | [13]
active: [1] 27.4 µM | [2] 55.5 µM | [10] 73.2 µM | [12] 26.4 µM

CCCCN(C)C
active: [1] 26.9 µM
not listed: [5] | [11] | [12] | [14] | [17] | [19] | [20]
inactive: all other assays above

CC(C)c1c(C(=O)Nc2ccccc2)c(-c2ccccc2)c(-c2ccc(F)cc2)n1CC[C@@H](O)C[C@@H](O)CC(=O)O
active: [1] 5.31 µM and 12.2 µM | [5] 0.156 µM | [7] 66.4 µM and 45 µM | [16] 144 µM | [8] 41.9 µM and 20.2 µM | [10] 14.2 µM and 7.84 µM
inactive: [2] | [3] | [4] | [5] | [6] | [16] | [9] | [13] | [14] | [19]

CCC1CO1 (stereo not drawn)
not listed: [5] | [7] | [11] | [12] | [14] | [17] | [18] | [20]
inactive: all other assays above

OCCN1CN(CCO)CN(CCO)C1
active: [1] 30 µM | [4] 150 µM | [13] 164 µM
inactive: [2] | [3] | [5] | [6] | [16] | [8] | [9] | [14] | [19]

FC(OC(F)(F)C(F)(F)C(F)(F)F)C(F)(F)F (stereo not drawn)
not listed: [7] | [10] | [14] | [15] | [17]
inactive: all other assays above

Brc1ccc(Oc2ccc(Br)cc2Br)cc1
not listed: [5] | [7] | [11] | [12] | [17] | [18] | [19]
inactive: all other assays above

COCC1CCC(CO)CC1 (stereo not drawn)
inactive: [1] | [2] | [3] | [4] | [15] | [6] | [16] | [8] | [9] | [10] | [13]

— PubChem BioAssay (EPA / NIEHS)
